# In PubChem BioAssay (NCI):
# The panel holds about 83,000 compounds, 20% with a hit somewhere; the sample as a whole holds those more often.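 Assay: single dose, 48 h. Readout: percent growth (0 = no net growth; negative = cell death). Active: <10.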 Values without a mark were called inactive. Activity calls are given as the source filed them.
# Tests used:
# Assay in all cases: NCI-60 one-dose screen, 48 h (100 = growth as untreated, 0 = no growth, -100 = all killed)
# Conditions in all cases: 10 µM unless noted
# [1] = tested on: HCT-15 colon
# [2] = tested on: HT29 colon
# [3] = tested on: SNB-75 CNS
# [4] = tested on: U251 CNS
# [5] = tested on: PC-3 prostate
# [6] = tested on: SK-MEL-5 melanoma
# [7] = tested on: UACC-62 melanoma
# [8] = tested on: LOX IMVI melanoma
# [9] = tested on: SK-MEL-28 melanoma
# [10] = tested on: SK-MEL-2 melanoma
# [11] = tested on: EKVX NSCLC
# [12] = tested on: SN12C renal
# [13] = tested on: UO-31 renal
# [14] = tested on: TK-10 renal
# [15] = tested on: ACHN renal
# [16] = tested on: CAKI-1 renal
# [17] = tested on: A498 renal
# [18] = tested on: CCRF-CEM leukemia
# [19] = tested on: SNB-19 CNS
# [20] = tested on: MOLT-4 leukemia
Structure (SMILES),growth [1],growth [2],growth [3],growth [4],growth [5],growth [6],growth [7],growth [8],growth [9],growth [10],growth [11],growth [12],growth [13],growth [14],growth [15],growth [16],growth [17],growth [18],growth [19],growth [20]
CC(C)CCC(=O)[C@@H](C)[C@H]1[C@@H](OC2OCC(O)C(O)C2NS(C)(=O)=O)C[C@H]2[C@@H]3CC=C4C[C@@H](O)CC[C@]4(C)[C@H]3CC[C@]12C (stereo partly drawn),14%,19.6%,22.2%,5.29% (active),4.46% (active),7.33% (active),-22% (active),21.9%,-36.1% (active),-36.9% (active),27.7%,75.2%,-16.1% (active),26.1%,42.1%,24.1%,-58.4% (active),-8.84% (active),,
c1coc(CNc2c3ccccc3nc3ccccc23)c1,44.2%,35.1%,81.5%,65.1%,67%,84.3%,66.1%,37.1%,,101%,62.1%,53.5%,39.5%,88.4%,26.2%,41%,20.1%,57.2%,62.8%,27.2%
COc1ccc(-c2cnc(-c3ccncc3-c3cccc(OC)c3)o2)cc1,7.4% (active),-36.6% (active),41.2%,24.3%,16.9%,-20.4% (active),24.9%,27.3%,57.6%,5.27% (active),58.1%,15%,42.6%,30.5%,17.1%,32%,35.3%,3.12% (active),,11.5%
COc1cc2c(cc1OC)-c1cc(OC)c(OC)cc1C(CN(C)C)C2 (stereo not drawn),78.2% [100 µM],78.4% [100 µM],-56.2% [100 µM] (active),,56.3% [100 µM],73.4% [100 µM],20.4% [100 µM],71.1% [100 µM],41.4% [100 µM],29% [100 µM],,43.7% [100 µM],68.1% [100 µM],65.7% [100 µM],44.6% [100 µM],11.6% [100 µM],52.6% [100 µM],,7.08% [100 µM] (active),103% [100 µM]
COc1cc(C)c(Cl)cc1C1=NN(c2ccc(S(N)(=O)=O)cc2)C(/C=C/c2ccccc2)C1 (stereo not drawn),35.1%,23.2%,65.2%,18.3%,7.54% (active),64.9%,39.8%,51.6%,88.1%,74.6%,49.3%,20.6%,44.9%,46%,15%,59.5%,64.4%,54.5%,,49.9%
CCSc1cnnc2ccccc12,105%,106%,89.3%,102%,104%,107%,102%,103%,,115%,98.9%,103%,94.3%,116%,95.1%,95.3%,89.3%,97.2%,106%,89.7%
CCOC(=O)Cn1c(-c2nonc2NC(=O)c2ccccc2F)nc2ccccc21,29.2%,27.4%,70.1%,28.1%,44.7%,32.4%,42.4%,10.3%,,78%,71.1%,57.9%,54.5%,66.1%,46.5%,25%,82.5%,42.3%,47.1%,25%
N/C(=N\O)c1ncc(-c2ccc(C(F)(F)F)cc2)c(NC2CCCCCC2)n1,-62.4% [100 µM] (active),-91.6% [100 µM] (active),-41.4% [100 µM] (active),,-88.9% [100 µM] (active),-85.8% [100 µM] (active),-88.2% [100 µM] (active),-73.5% [100 µM] (active),10.3% [100 µM],-90.6% [100 µM] (active),,-91.3% [100 µM] (active),-92.1% [100 µM] (active),-69.5% [100 µM] (active),-64.3% [100 µM] (active),-76.4% [100 µM] (active),-90.1% [100 µM] (active),,-12.7% [100 µM] (active),-61.3% [100 µM] (active)
O=C1SCN(Cc2ccccc2)CN1Cc1ccccc1,98%,90.4%,91%,99.5%,86.3%,92.8%,89.6%,70.2%,111%,101%,101%,96.3%,57.9%,111%,107%,95.9%,78.2%,61.3%,,
CCOC(=O)C1=C(C(=O)OCC)N(c2cc(OC)c(OC)c(OC)c2)C(N)=C(C#N)C1c1cc(=O)[nH]c2ccccc12 (stereo not drawn),106%,112%,83%,98.7%,123%,95.9%,88.6%,93.7%,114%,115%,89.3%,98.5%,76.8%,100%,97.6%,87%,78.1%,113%,,100%
CCN(CC)CC(=O)Nc1c(C)ccc(N)c1C,97.1%,91.7%,91.7%,96.1%,97.5%,99.6%,97.6%,96.4%,,99.4%,96.5%,99.4%,86.2%,100%,112%,102%,,112%,100%,115%
OC(CCCCCCCCC(O)CN1CCc2ccccc2C1)CN1CCc2ccccc2C1 (stereo not drawn),95.1%,114%,95.4%,101%,98.9%,95.2%,101%,96.4%,,111%,89.5%,105%,86.1%,103%,110%,92.6%,107%,,105%,110%
CN(C)c1nc(-c2ccco2)n2nc(-c3ccc(Cl)cc3)cc2n1,92.7%,58.6%,20.9%,59.5%,64.7%,81.2%,87%,50.5%,,99.2%,84.2%,86.6%,20.7%,23.1%,28.5%,74.1%,75.8%,86.7%,77.9%,86.8%
COc1ccc(/C(C)=N/NC(=O)CSc2nc3ccccc3c(=O)n2CCc2ccc(S(N)(=O)=O)cc2)cc1,65.3%,-10% (active),-26.2% (active),-32.9% (active),-12.8% (active),-26.3% (active),27.3%,28.3%,43.1%,6.04% (active),87.3%,27.7%,32.4%,-39.8% (active),34.7%,28.9%,5.05% (active),33.9%,,
COC(=O)[C@H](Cc1cn(C)cn1)NC(=O)[C@H](CC(C)C)NC(=O)Nc1cc(C(F)(F)F)cc(C(F)(F)F)c1,-96.6% [100 µM] (active),-89.6% [100 µM] (active),-100% [100 µM] (active),,-95.1% [100 µM] (active),-95.4% [100 µM] (active),-99.3% [100 µM] (active),-86.6% [100 µM] (active),-100% [100 µM] (active),-95.4% [100 µM] (active),,-92.8% [100 µM] (active),-96.7% [100 µM] (active),-98.5% [100 µM] (active),-100% [100 µM] (active),-99.2% [100 µM] (active),-93.8% [100 µM] (active),,-97.9% [100 µM] (active),-57.2% [100 µM] (active)
COc1cc(C2CC(c3ccc(C)cc3)=NN2C=O)ccc1Oc1ccnc2cc(Cl)ccc12 (stereo not drawn),97.4%,92.3%,-36.1% (active),7.3% (active),85.3%,97.1%,55.8%,76%,,6.3% (active),79.2%,75.7%,95.3%,54.5%,48.3%,69.7%,53.3%,82.8%,29.5%,80.3%
